Holding throughout (assay type): functional
Assay [1] concerns Plasmodium falciparum. The assay is described as follows: GSK_TCMDC: Inhibition of Plasmodium falciparum 3D7 in whole red blood cells, using parasite LDH activity as an index of growth. Test compounds present at 2uM.
Assay [2] has as its system Plasmodium falciparum. The assay is described as follows: GSK_TCMDC: Inhibition of Plasmodium falciparum Dd2 in whole red blood cells, using parasite LDH activity as an index of growth. Test compounds present at 2uM.
Another assay concerns HepG2. The assay is described as follows: GSK_TCMDC: Percent inhibition of human HepG2 cell line. Test compounds present at 10uM.

The results in this text go back to ChEMBL document CHEMBL1157539, “Thousands of chemical starting points for antimalarial lead identification” (Nature, 2010).

For orientation: Inhibition means the drop in the measured response relative to a control, in per cent.

As for `O=C(N[C@@H](Cc1ccccc1)C(=O)NCCN1CCCCC1)c1ccc(O)c(-c2ccc(Cl)c(Cl)c2)c1`, the Inhibition amounted to 99% with Plasmodium falciparum [1], 97% with Plasmodium falciparum [2] and 6% in the assay on HepG2.

`O=C(Nc1cccc(-c2cccc(-c3nc4cc(C(F)(F)F)ccc4[nH]3)c2)c1)c1ccc(=O)[nH]n1`: the Inhibition with Plasmodium falciparum [1] is 100%; in the assay on Plasmodium falciparum [2] it was 26%; in the assay on HepG2, 63%.

As to `O=C(N[C@@H](Cc1ccccc1)[C@H](O)CNC1CCOCC1)c1cc(C2CCCC2)cc(N2CCCCS2(=O)=O)c1.O=CO`, the Inhibition was determined as 100% in the assay with Plasmodium falciparum [1], 98% in the assay with Plasmodium falciparum [2] and 3% with HepG2.

Regarding `CC(COc1ccc2c(c1)OC(C)(C)CC2c1ccccc1)NCC(O)c1cccc(Cl)c1.Cl` (configuration not stated), the Inhibition with Plasmodium falciparum [1] is listed as 98%; in the assay with Plasmodium falciparum [2] it was 96%; with HepG2 it was 1%.

Turning to `COC(=O)c1cccc(CNCc2cccc(-c3ccc(-c4nc5cccc(C)c5[nH]4)cc3)c2)c1.O=C(O)C(F)(F)F`, the Inhibition in the assay on Plasmodium falciparum [1] was determined as 100%; in the assay with Plasmodium falciparum [2], 52%; in the assay on HepG2, 3%.

As for `COc1ccc(F)cc1-c1ccc(C(=O)N2CCCN(c3ccc(C#N)cn3)CC2)cc1`, the Inhibition is on record as 99% in the assay on Plasmodium falciparum [1], 100% with Plasmodium falciparum [2] and 9% with HepG2.

Take `Cc1noc(C)c1-c1cccc(CNCc2ccc(-c3ccc(-c4nc5cc(C(F)(F)F)ccc5[nH]4)s3)cc2)c1.O=C(O)C(F)(F)F`: the Inhibition with Plasmodium falciparum [1] was found to be 100%; in the assay on Plasmodium falciparum [2], 99%; in the assay with HepG2, 54%.

For `COc1cc(Cc2cnc(N)nc2N)cc(OC)c1OCCNC(=O)[C@@H](N)CCC(=O)O.Cl`, the Inhibition in the assay with Plasmodium falciparum [1] came out at 96%; in the assay on Plasmodium falciparum [2], 0%; in the assay with HepG2, 0%.

As for `O=C(/C=C/c1ccccc1Cl)Nc1ccc(Br)c(OCCN2CCC(O)(c3ccccc3)CC2)c1.O=C(O)C(=O)O`, the values for the Inhibition with Plasmodium falciparum [1], in the assay on Plasmodium falciparum [2] and in the assay on HepG2 were 100%, 85% and 39%, respectively.
